Experimental data taken from PubChem BioAssay.
The source made the active and inactive calls.

Assays:
[1] = test system: Human papillomavirus type 1a protein E7 (residues 44-93); test: small molecules binding HPV E7 44-93 – biochemical, small-molecule microarray, residues 44-93, 635 nm fluorescence, primary screen (AID 1108); conditions: fluorescence 635 nm, higher = more signal;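 also: E7 fragment applied at 1 µg/mL in TBST for 1 h at 4 C; score combines spot fluorescence with its signal to noise ratio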
[2] = hepatitis C replication reporter changes, two-sided – Huh7 cells, luciferase reporter, HCV replication inhibitor project, primary screen (AID 1109); conditions: Huh7 HCV replicon luciferase reporter, 48 h; higher = more signal;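 also: huh7 hepatoma cells harbouring a luciferase neomycin HCV replicon reporter; luciferase luminescence as measure of HCV replicon replication; test concentration not given here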
[3] = target: Left-right determination factor 2 (Homo sapiens) (UniProt O00292); test: small molecules binding LEFTY2 protein – biochemical, small-molecule microarray, 635 nm fluorescence scan, primary screen (AID 1110); conditions: higher = more signal
Chain of Left-right determination factor 2 (Homo sapiens) (O00292 whole entry, looked up): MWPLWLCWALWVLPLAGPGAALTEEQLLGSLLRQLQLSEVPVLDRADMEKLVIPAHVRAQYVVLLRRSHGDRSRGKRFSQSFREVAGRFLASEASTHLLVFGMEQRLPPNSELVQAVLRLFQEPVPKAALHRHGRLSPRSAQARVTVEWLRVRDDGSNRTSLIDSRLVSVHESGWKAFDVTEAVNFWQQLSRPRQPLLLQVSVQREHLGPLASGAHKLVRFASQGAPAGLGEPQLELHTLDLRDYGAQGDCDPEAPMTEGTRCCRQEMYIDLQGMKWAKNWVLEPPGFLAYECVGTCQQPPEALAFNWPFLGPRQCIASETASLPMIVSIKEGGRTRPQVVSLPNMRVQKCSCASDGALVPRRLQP

[4] = target: Calmodulin-1 (Homo sapiens) (UniProt P0DP23); test: small molecules binding calmodulin-1 with EGTA – biochemical, small-molecule microarray, Cy5-labelled CALM1, profiling panel (AID 1111); conditions: Cy5-CALM1 binding fluorescence, higher = more signal;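 also: labelled calmodulin applied in Tris saline Tween buffer holding calcium plus EGTA and DTT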
[5] = target: Calmodulin-1 (Homo sapiens) (UniProt P0DP23); test: small molecules binding Ca-loaded calmodulin-1 – biochemical, small-molecule microarray, Cy5-labelled CALM1, plus calcium, artefact control for SMM control-protein annotation, profiling panel (AID 1112); conditions: Cy5-CALM1 binding fluorescence, higher = more signal;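 also: score merges spot fluorescence with signal to noise from triplicate slides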
[6] = probe aWnt5a binding to arrayed compounds – biochemical, biotinylated probe, 635/667 nm fluorescence, primary screen (AID 1113); conditions: small-molecule microarray, higher = more signal;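 also: score merges 667 nm fluorescence intensity with signal-to-noise per printed feature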
[7] = probe aShh binding to arrayed compounds – biochemical, biotinylated probe, 635/667 nm fluorescence, primary screen (AID 1114); conditions: small-molecule microarray, higher = more signal;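 also: probe is biotin-labelled aShh protein from a stem cell growth factor screen; measures binding of labelled protein to compounds printed on the slide; score merges feature fluorescence at 667 nm with signal-to-noise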
[8] = probe aNog binding to arrayed compounds – biochemical, biotinylated probe, 635/667 nm fluorescence, primary screen (AID 1115); conditions: small-molecule microarray, higher = more signal;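 also: probe is biotinylated aNog protein used at 0.15 µg/mL for 1 h at 4 C; z-score combines 667 nm fluorescence of each spot with its signal to noise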
[9] = target: Torsin-1A-interacting protein 1 (Homo sapiens) (UniProt Q5JTV8); test: compound microarray binding of lysate hLAP1 – cell lysate, small-molecule microarray, COS7 lysate, 635/667 nm fluorescence, primary screen (AID 1116); conditions: 635 nm fluorescence, higher = more signal
Chain of Torsin-1A-interacting protein 1 (Homo sapiens) (Q5JTV8 whole entry, looked up): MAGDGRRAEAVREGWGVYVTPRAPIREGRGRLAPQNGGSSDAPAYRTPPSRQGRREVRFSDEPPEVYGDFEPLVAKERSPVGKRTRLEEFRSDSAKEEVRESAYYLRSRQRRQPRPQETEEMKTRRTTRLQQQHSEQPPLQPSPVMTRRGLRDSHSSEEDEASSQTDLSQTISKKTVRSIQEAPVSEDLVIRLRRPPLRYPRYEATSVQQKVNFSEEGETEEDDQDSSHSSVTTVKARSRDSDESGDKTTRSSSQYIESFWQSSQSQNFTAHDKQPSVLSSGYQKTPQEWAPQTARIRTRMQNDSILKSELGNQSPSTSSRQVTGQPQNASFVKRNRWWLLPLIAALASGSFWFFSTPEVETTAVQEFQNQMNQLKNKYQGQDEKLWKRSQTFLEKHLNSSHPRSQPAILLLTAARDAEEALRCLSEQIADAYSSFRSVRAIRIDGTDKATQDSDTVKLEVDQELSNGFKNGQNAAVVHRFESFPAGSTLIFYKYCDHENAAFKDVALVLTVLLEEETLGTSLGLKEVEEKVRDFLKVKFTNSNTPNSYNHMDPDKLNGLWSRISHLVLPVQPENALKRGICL

[10] = target: Alpha-bungarotoxin (Bungarus multicinctus) (UniProt P60615); test: compounds binding labelled alpha-BTX control protein – biochemical, small-molecule microarray, Alexa647 label, 635/667 nm fluorescence, artefact control for SMM control protein annotation, profiling panel (AID 1117); conditions: alpha-BTX-A647 binding fluorescence, higher = more signal
Chain of Alpha-bungarotoxin (Bungarus multicinctus) (P60615 whole entry, looked up): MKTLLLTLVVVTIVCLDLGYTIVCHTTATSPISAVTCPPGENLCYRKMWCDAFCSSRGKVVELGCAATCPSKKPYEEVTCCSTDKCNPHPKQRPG

[11] = target: Albumin (Bos taurus) (UniProt P02769); test: compounds binding labelled BSA control protein – biochemical, small-molecule microarray, Alexa647 label, 635/667 nm fluorescence, artefact control for SMM control protein annotation, profiling panel (AID 1118); conditions: BSA-A647 binding, fluorescence 635 nm, higher = more signal;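 also: score merges 667 nm emission intensity and signal-to-noise per printed compound spot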
Chain of Albumin (Bos taurus) (P02769 whole entry, looked up): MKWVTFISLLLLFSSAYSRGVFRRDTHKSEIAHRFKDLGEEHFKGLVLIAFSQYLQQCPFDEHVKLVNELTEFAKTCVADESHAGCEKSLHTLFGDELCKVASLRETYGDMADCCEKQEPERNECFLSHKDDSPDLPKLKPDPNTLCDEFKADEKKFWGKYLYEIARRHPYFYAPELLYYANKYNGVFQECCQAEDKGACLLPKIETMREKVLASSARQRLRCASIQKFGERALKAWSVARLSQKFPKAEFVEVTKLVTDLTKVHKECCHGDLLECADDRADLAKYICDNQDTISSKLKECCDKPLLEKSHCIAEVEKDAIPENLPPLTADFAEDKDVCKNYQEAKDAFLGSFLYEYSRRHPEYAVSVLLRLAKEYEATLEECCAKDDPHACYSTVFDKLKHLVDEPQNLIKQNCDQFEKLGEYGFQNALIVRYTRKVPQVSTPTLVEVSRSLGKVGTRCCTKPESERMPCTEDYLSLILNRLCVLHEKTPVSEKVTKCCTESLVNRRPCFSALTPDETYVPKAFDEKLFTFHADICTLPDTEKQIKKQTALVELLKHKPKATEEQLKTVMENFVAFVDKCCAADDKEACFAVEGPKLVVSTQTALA

[12] = probe aXIP binding to arrayed compounds – biochemical, NeuroSMM set, 635/667 nm fluorescence, primary screen (AID 1119); conditions: small-molecule microarray, higher = more signal, called active from +8 up or from −8 down;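 also: probe is the protein aXip251-270 applied at 1 µg/mL to compound-printed slides; binding of probe to printed compounds measured as 667 nm fluorescence plus signal to noise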
[13] = probe aNOTCH3 binding on compound microarray – biochemical, small-molecule microarray, 635/667 nm fluorescence, primary screen (AID 1120); conditions: higher = more signal;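 also: probe is a biotin-tagged antibody raised against NOTCH3 rather than NOTCH3 protein; score merges spot fluorescence near 667 nm with spot signal to noise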
[14] = probe aNOTCH2 binding on compound microarray – biochemical, small-molecule microarray, 635/667 nm fluorescence, primary screen (AID 1121); conditions: higher = more signal;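 also: score merges feature fluorescence read at 667 nm with its signal to noise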
[15] = target: Carbonic anhydrase 2 (Homo sapiens) (UniProt P00918); test: compounds binding carbonic anhydrase 2 – biochemical, small-molecule microarray, Alexa647-labelled CAII, profiling panel (AID 1122); conditions: CAII-A647 binding fluorescence, higher = more signal
[16] = COS7 lysate on small-molecule microarray, probe aHis, 635 nm (AID 1123); conditions: COS7 cell lysate, fluorescence, higher = more signal;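 also: z-score combines 667nm fluorescence intensity with signal-to-noise per printed compound spot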
[17] = probe aLAP1 signal on lysate-treated microarray – cell lysate, small-molecule microarray, COS7 lysate, primary screen (AID 1124); conditions: probe aLAP1, fluorescence, higher = more signal;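 also: lysate comes from COS7 cells expressing LAP1 and is applied at 0.3 µg/mL; score merges spot fluorescence near 667 nm with signal-to-noise over triplicate slides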
[18] = test system: Sam68 (KHDRBS1); test: compounds binding KHDRBS1 protein – biochemical, small-molecule microarray, 635 nm fluorescence, primary screen (AID 1125); conditions: higher = more signal;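 also: score merges 667 nm channel intensity with signal to noise over triplicate slides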
[19] = test system: Chordin-like protein 2 (CHRDL2); test: compounds binding chordin-like 2 – biochemical, small-molecule microarray, 635 nm fluorescence, primary screen (AID 1126); conditions: fluorescence 635 nm, higher = more signal;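 also: printed compound slides probed with Chrdl2 protein at 4 µg/mL for 1 h at 4 C; score merges 667 nm emission intensity with signal to noise over three replicate slides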
[20] = target: Concanavalin-A (Canavalia ensiformis) (UniProt P02866); test: compounds binding concanavalin A lectin – biochemical, small-molecule microarray, Alexa647 label, 635 nm, artefact control for SMM control protein annotation, primary screen (AID 1127); conditions: ConA-A647 binding fluorescence, higher = more signal;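 also: z combines 667 nm emission intensity with signal-to-noise across three replicate slides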
Chain of Concanavalin-A (Canavalia ensiformis) (P02866 whole entry, looked up): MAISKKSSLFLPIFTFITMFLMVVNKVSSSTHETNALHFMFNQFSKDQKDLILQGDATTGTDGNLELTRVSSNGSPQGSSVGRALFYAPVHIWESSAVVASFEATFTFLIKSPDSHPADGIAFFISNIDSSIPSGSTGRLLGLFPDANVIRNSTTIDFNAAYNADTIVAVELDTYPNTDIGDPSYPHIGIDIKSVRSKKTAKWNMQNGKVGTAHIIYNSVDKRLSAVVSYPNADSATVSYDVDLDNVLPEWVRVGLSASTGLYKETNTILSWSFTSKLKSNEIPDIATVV

Compound | composite z-score [1] | z-score [2] | composite z-score [3] | composite z-score [4] | composite z-score [5] | composite z-score [6] | composite z-score [7] | composite z-score [8] | composite z-score [9] | composite z-score [10] | composite z-score [11] | composite Z-score [12] | composite z-score [13] | composite z-score [14] | composite z-score [15] | composite z-score [16] | composite z-score [17] | composite z-score [18] | composite z-score [19] | composite z-score [20]
CN(C)CCCCNC(=O)[C@H]1C[C@H]2C(=O)N[C@@H](Cc3ccccc3)C(=O)N2[C@H]1c1ccc(O)cc1 | 1.38 | 0.506 | 1.17 | 0.561 | 0.746 | -0.0866 | -0.0243 | 0.355 | 0.945 | 1.55 | 0.356 | 0.124 (inactive) | 0.143 | -0.0684 | 0.158 | 0.538 | 0.263 | 1.3 | 0.956 | 0.863
O=C1C2C=CC(C(O)c3ccc(B(O)O)cc3)N(Nc3ccccc3)C2C(=O)N1c1ccccc1 (stereo not given) | 0.0036 | -1.49 | -0.158 | 0.883 | 0.665 | -0.0944 | 0.151 | 0.162 | 0.949 | 0.402 | 0.764 | 0.387 (inactive) | 0.127 | -0.0438 | 0.793 | 0.408 | -0.0389 | -0.346 | -0.0149 | -0.874
COc1ccc(CCNC(=O)[C@@]2(Sc3ccc(C)cc3)CC(=O)N(Cc3ccccc3Cl)[C@@H]2c2ccc(CO)cc2I)cc1 | 0.552 | -1.98 | -0.736 | -0.252 | -0.0371 | -0.184 | 0.157 | 0.384 | 1.08 | 0.42 | 0.331 | -0.0194 (inactive) | -0.177 | -0.0814 | 0.76 | 1.71 | 1.18 | 0.361 | 0.0024 | -0.233
Cc1ccc([C@H]2C(C(=O)O)=C[C@@H](C)N2S(=O)(=O)c2ccc(C)cc2)cc1 | 0.801 | 0.537 | -0.942 | 1 | 0.0248 | -0.0478 | 0.0062 | -0.0827 | 0.917 | 1.57 | 0.892 | 0.24 (inactive) | -0.0918 | 0.069 | 0.866 | 2.6 | 0.166 | 0.821 | -1.55 | -0.72
Cc1ccc(F)cc1S(=O)(=O)N[C@@H]1CCN(Cc2ccc(-c3ccccc3)cc2)C1 | 0.504 | -4.36 | 0.473 | -0.452 | -0.578 | -0.129 | -0.0011 | -0.316 | 0.668 | 0.116 | 0.413 | -0.569 (inactive) | -0.126 | -0.0598 | 0.482 | 0.249 | 0.625 | 0.581 | 0.776 | -0.0888
